Measured values from PubChem BioAssay AID1159580 (chemical genetic matrix, 2015).
Several values for one entry are separate records, joined by “and”; a condition that tells them apart may be missing. Identical values can stand only once. About 2,000 (36%) of roughly 5,500 compounds were called active. Another 18% or so got no clear call; they are omitted. Rule as the data show it: active = normalized growth mostly below about 0.91 (no sharp cut-off); inconclusive = no clear call, values can overlap the other calls; inactive = mostly above about 0.92. Some of the results follow.

Experiment: chemical genetic growth profiling, strain panel (AID 1159580);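 also: tested at 20 µM; growth read once vehicle control cultures reached saturation at 30 °C; 1 = growth at the plate median or of vehicle wells; lower values mean less growth of the strain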
Conditions: growth OD

Measured: normalized growth

CCOC(=O)C1=C(C)NC(C)=C(C(=O)OC)C1c1cccc([N+](=O)[O-])c1 (stereo unspecified)
inactive: S. cerevisiae deletion strains, locus YJL187C, strain SWE1, hits give low values 1.01 | S. cerevisiae deletion strains, locus YJR043C, strain POL32, hits give low values 1.01 | S. cerevisiae deletion strains, locus YJR075W, strain HOC1, hits give low values 0.995 and 0.989 | S. cerevisiae deletion strains, locus YKL009W, strain mrt4, hits give low values 1.01 | S. cerevisiae deletion strains, locus YKL068W, hits give low values 0.996 | S. cerevisiae deletion strains, locus YKL085W, strain MDH1 (second series), hits give low values 0.997 | S. cerevisiae deletion strains, locus YKL085W, strain MDH1, hits give low values 0.997 | S. cerevisiae deletion strains, locus YKL160W, strain elf1, hits give low values 1.01 | S. cerevisiae deletion strains, locus YKL190W, strain CNB1, hits give low values 0.99 | S. cerevisiae deletion strains, locus YKR001C, strain vps1, hits give low values 1 | S. cerevisiae deletion strains, locus YKR026C, strain gcn3, hits give low values 0.999 | S. cerevisiae deletion strains, locus YKR091W, strain srl3, hits give low values 1 | S. cerevisiae deletion strains, locus YLL001W, strain dnm1, hits give low values 1.02 | S. cerevisiae deletion strains, locus YLL026W, hits give low values 1 | S. cerevisiae deletion strains, locus YLL041C, strain sdh2, hits give low values 1.02 | S. cerevisiae deletion strains, locus YLR027C, strain aat2, hits give low values 1.01 | S. cerevisiae deletion strains, locus YLR039C, strain RIC1, hits give low values 0.968 | S. cerevisiae deletion strains, locus YLR058C, strain SHM2, hits give low values 0.999 | S. cerevisiae deletion strains, locus YLR102C, strain apc9, hits give low values 1 | S. cerevisiae deletion strains, locus YLR221C, strain rsa3, hits give low values 1.01 | S. cerevisiae deletion strains, locus YLR258W, strain gsy2, hits give low values 1.01 | S. cerevisiae deletion strains, locus YLR262C, strain YPT6 (second series), hits give low values 0.959 | S. cerevisiae deletion strains, locus YLR262C, strain YPT6, hits give low values 0.946 | S. cerevisiae deletion strains, locus YLR268W, strain sec22, hits give low values 0.984 | S. cerevisiae deletion strains, locus YLR320W, strain mms22, hits give low values 1 | S. cerevisiae deletion strains, locus YLR330W, strain CHS5, hits give low values 1.01 | S. cerevisiae deletion strains, locus YLR342W, strain FKS1 (second series), hits give low values 1.01 | S. cerevisiae deletion strains, locus YLR342W, strain FKS1, hits give low values 1.01 | S. cerevisiae deletion strains, locus YLR357W, strain rsc2, hits give low values 1.02 | S. cerevisiae deletion strains, locus YLR370C, strain arc18, hits give low values 1.01 | S. cerevisiae deletion strains, locus YLR371W, strain rom2, hits give low values 1.01 | S. cerevisiae deletion strains, locus YLR384C, strain iki3, hits give low values 0.998 | S. cerevisiae deletion strains, locus YLR418C, strain cdc73, hits give low values 0.967 | S. cerevisiae deletion strains, locus YML016C, strain PPZ1, hits give low values 1 | S. cerevisiae deletion strains, locus YML032C, strain rad52, hits give low values 1.02 | S. cerevisiae deletion strains, locus YML120C, strain ndi1, hits give low values 1.01 | S. cerevisiae deletion strains, locus YML124C, strain tub3, hits give low values 1 | S. cerevisiae deletion strains, locus YMR058W, strain fet3, hits give low values 1.02 | S. cerevisiae deletion strains, locus YMR078C, strain ctf18, hits give low values 0.999 | S. cerevisiae deletion strains, locus YMR125W, strain sto1, hits give low values 1.01 | S. cerevisiae deletion strains, locus YMR129W, hits give low values 0.999 | S. cerevisiae deletion strains, locus YMR205C, strain PFK2, hits give low values 0.991 | S. cerevisiae deletion strains, locus YMR223W, strain ubp8, hits give low values 1.01 | S. cerevisiae deletion strains, locus YMR231W, strain pep5, hits give low values 1.01 | S. cerevisiae deletion strains, locus YMR263W, strain SAP30, hits give low values 1.01 and 0.981 | S. cerevisiae deletion strains, locus YMR307W, strain GAS1, hits give low values 0.931 | S. cerevisiae deletion strains, locus YNL067W, strain RPL9B, hits give low values 0.996 | S. cerevisiae deletion strains, locus YNL071W, strain lat1, hits give low values 1.01 | S. cerevisiae deletion strains, locus YNL128W, strain TEP1, hits give low values 0.994 and 1.01 | S. cerevisiae deletion strains, locus YNL153C, strain GIM3, hits give low values 0.999 and 0.961 | S. cerevisiae deletion strains, locus YNL209W, strain ssb2, hits give low values 1.01 | S. cerevisiae deletion strains, locus YNL224C, strain SQS1, hits give low values 0.979 | S. cerevisiae deletion strains, locus YNL233W, strain BNI4, hits give low values 0.995 | S. cerevisiae deletion strains, locus YNL248C, strain rpa49, hits give low values 1.01 | S. cerevisiae deletion strains, locus YNL250W, strain rad50, hits give low values 1.01 | S. cerevisiae deletion strains, locus YNL271C, strain bni1, hits give low values 1.01 | S. cerevisiae deletion strains, locus YNL298W, strain CLA4, hits give low values 1.02 | S. cerevisiae deletion strains, locus YNL307C, strain MCK1, hits give low values 1.01 | S. cerevisiae deletion strains, locus YNL322C, strain KRE1 (second series), hits give low values 1.01 | S. cerevisiae deletion strains, locus YNL322C, strain KRE1, hits give low values 1 and 0.995 | S. cerevisiae deletion strains, locus YNR049C, strain mso1, hits give low values 1.01 | S. cerevisiae deletion strains, locus YNR052C, strain pop2, hits give low values 1.01 | S. cerevisiae deletion strains, locus YOL006C, strain TOP1, hits give low values 1.01 | S. cerevisiae deletion strains, locus YOL012C, strain htz1 0.79 | S. cerevisiae deletion strains, locus YOL147C, strain pex11, hits give low values 1.01 | S. cerevisiae deletion strains, locus YOR001W, strain rrp6, hits give low values 1.03 | S. cerevisiae deletion strains, locus YOR061W, strain CKA2, hits give low values 0.988 | S. cerevisiae deletion strains, locus YOR069W, strain VPS5, hits give low values 0.997 | S. cerevisiae deletion strains, locus YOR070C, strain gyp1, hits give low values 1.01 | S. cerevisiae deletion strains, locus YOR080W, strain dia2, hits give low values 1.01 | S. cerevisiae deletion strains, locus YOR083W, strain WHI5, hits give low values 1 | S. cerevisiae deletion strains, locus YOR106W, strain vam3, hits give low values 1.01 | S. cerevisiae deletion strains, locus YOR136W, strain idh2, hits give low values 1.02 | S. cerevisiae deletion strains, locus YOR144C, strain elg1, hits give low values 1 | S. cerevisiae deletion strains, locus YOR184W, strain ser1, hits give low values 1.01 | S. cerevisiae deletion strains, locus YOR265W, strain rbl2, hits give low values 1 | S. cerevisiae deletion strains, locus YOR270C, strain vph1, hits give low values 1.03 | S. cerevisiae deletion strains, locus YOR290C, strain snf2, hits give low values 1.01 | S. cerevisiae deletion strains, locus YOR316C, strain cot1, hits give low values 1 | S. cerevisiae deletion strains, locus YPL051W, strain arl3, hits give low values 1 | S. cerevisiae deletion strains, locus YPL055C, strain LGE1, hits give low values 0.95 and 1 | S. cerevisiae deletion strains, locus YPL078C, strain atp4, hits give low values 1.03 | S. cerevisiae deletion strains, locus YPL106C, strain sse1, hits give low values 1.04 | S. cerevisiae deletion strains, locus YPL240C, strain hsp82, hits give low values 1.01 | S. cerevisiae deletion strains, locus YPL241C, strain CIN2, hits give low values 0.977 | S. cerevisiae deletion strains, locus YPR119W, strain clb2, hits give low values 1 | S. cerevisiae deletion strains, locus YPR141C, strain kar3, hits give low values 1 | S. cerevisiae deletion strains, locus YPR163C, strain tif3, hits give low values 1.01 | S. cerevisiae deletion strains, locus YPR167C, strain met16, hits give low values 0.998 | S. cerevisiae deletion strains, strain wtn01, hits give low values 0.987 | S. cerevisiae strains, strain wild type, hits give low values 0.982
